{
  "source": "PubChem BioAssay (NCI)",
  "note": "About 83,000 compounds went through this panel and 20% of them were active in at least one assay; those are over-represented in the sample as a whole.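 Assay: single dose, 48 h. Readout: percent growth (0 = no net growth; negative = cell death). Active: <10.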 Unmarked numbers belong to inactive results. Activity calls are given as the source filed them.",
  "data": [
    {"test_system": "HOP-62 NSCLC", "assay": "NCI-60 one-dose screen, 48 h (100 = growth as untreated, 0 = no growth, -100 = all killed)", "details": "10 µM unless noted", "values": [
      {"smiles": "CC1(C)c2[nH]c3ccccc3c2C[C@]2(C)[C@H]3CC=C4[C@@H]5C[C@@](C)(C(N)=O)CC[C@]5(C)CC[C@@]4(C)[C@]3(C)CC[C@@H]12", "growth": "79.5%"},
      {"smiles": "CCCCCOc1ccc(C(=O)/C(Br)=C/C(=O)O)cc1", "growth": "214%"},
      {"smiles": "CC(C)N1CCN(Cc2ccc3c(NNC(=O)c4ccccc4)nc4cc(F)ccc4n23)CC1", "growth": "24.9%"},
      {"smiles": "N#Cc1cccc(NC(=O)c2oc3ccccc3c2-c2cnn(-c3ccccc3)c2)c1", "growth": "92.6% [50 µM]"},
      {"smiles": "Cc1cccc(N2CCN(CC(O)COc3ccc(Cl)cc3)CC2)c1", "note": "(centres undefined)", "growth": "100%"},
      {"smiles": "CCOC(=O)c1c(C)nc2c(c1N)CC(=O)N2Cc1cc(F)cc(Cl)c1", "growth": "89.7%"},
      {"smiles": "C[C@@H]1CCC[C@H]1CC(N)C(=O)O", "note": "(some centres undefined)", "growth": "107%"},
      {"smiles": "O=CC1(C2(C=O)c3ccccc3-c3ccccc32)c2ccccc2-c2ccccc21", "growth": "-76.3% (active)"},
      {"smiles": "O=C1Nc2ccc(I)cc2C1=O", "growth": "84.4%"},
      {"smiles": "CN1CCN(c2ccc(NC(=O)c3nc4ccc5[nH]ncc5c4c4c3CCCC4)cc2C(F)(F)F)CC1", "growth": "72.2%"},
      {"smiles": "CN(C)C1CCN(Cc2ccc(NC(=O)c3cncc(C#Cc4cnc(N)c5ncccc45)c3)cc2C(F)(F)F)CC1", "growth": "75.5%"},
      {"smiles": "COc1ccc(C/C(C)=C(/c2ccc(OCCN3CCCCC3)cc2)c2ccc(OC(=O)NCc3ccccc3)cc2)cc1", "growth": "-89.2% (active)"},
      {"smiles": "COc1ccccc1NC(=O)Cn1cc(CN2CCN(c3ccnc4cc(Cl)ccc34)CC2)nn1", "growth": "86.2%"},
      {"smiles": "N=C(N)c1ccc(-c2ccc(-c3ccc(F)cc3)o2)o1", "growth": "38.1%"},
      {"smiles": "CN1C(=O)/C(=C/c2ccc(C(=O)Nc3ncc(Cc4ccc(Cl)cc4)s3)cc2)SC1=S", "growth": "49.7%"},
      {"smiles": "CCCCCC(=O)OCC(=O)O[C@@H]1C[C@]2(C(C)C)O[C@@]1(C)[C@@H]1CC[C@@H](C)[C@H]1[C@@H]2OC(=O)/C=C/c1ccccc1", "growth": "91.7%"},
      {"smiles": "CC(=O)N(N=Nc1ccccc1)c1cccc2ccccc12", "growth": "90.5%"},
      {"smiles": "COc1ccc(/C=C2\\C(=O)N=C3N2NC(c2cc(Br)ccc2O)C=C(C)N3c2ccccc2)cc1", "note": "(centres undefined)", "growth": "108%"},
      {"smiles": "CC(C)(C)[Si](C)(C)O[C@H]1C(=O)C=CN2CC=C[C@@H]12", "growth": "111% [100 µM]"},
      {"smiles": "C=C1C(=O)O[C@H]2[C@H]1CC/C(COC(=O)CSCCSCC(=O)OC/C1=C/CC[C@@]3(C)O[C@H]3[C@H]3OC(=O)C(=C)[C@@H]3CC1)=C\\CC[C@@]1(C)O[C@@H]21", "growth": "81.2%"},
      {"smiles": "Brc1ccc2[nH]cc(-c3nonc3-c3c[nH]c4ccccc34)c2c1", "growth": "43.4%"},
      {"smiles": "COc1cccc(NC(=O)Cn2cc(CN3CCN(c4ccnc5cc(Cl)ccc45)CC3)nn2)c1", "growth": "71.6%"},
      {"smiles": "CCOc1ccc(NC(=O)CSc2oc(-c3ccccc3)nc2S(=O)(=O)c2ccc(F)cc2)cc1", "growth": "58.2%"},
      {"smiles": "O=C1Nc2ccc(Br)cc2/C1=N/c1n[nH]c(=S)s1", "growth": "89%"},
      {"smiles": "COc1ccc(C(=O)C2C(c3ccc(OC)cc3)CN(C)C23C(=O)Nc2ccccc23)cc1", "note": "(centres undefined)", "growth": "94.3%"},
      {"smiles": "Cc1noc(C)c1C(=O)OCc1coc2ccccc2c1=O", "growth": "87.5%"},
      {"smiles": "C[C@]12CC[C@@H]3c4ccc(O)c([N+](=O)[O-])c4CC[C@H]3[C@@H]1CCC2=O", "growth": "104%"},
      {"smiles": "COc1cccc([C@H]2c3[nH]c4ccccc4c3C[C@H]3C(=O)N(CCCCCCC(=O)NO)CC(=O)N23)c1", "growth": "68.6%"},
      {"smiles": "CO/N=C(/C)c1ccc(NC(=O)CSc2nnc(-c3ccncc3)n2-c2ccccc2)cc1", "growth": "39.2%"}
    ]},
    {"test_system": "NCI-H460 lung", "assay": "NCI-60 one-dose screen, 48 h (100 = growth as untreated, 0 = no growth, -100 = all killed)", "details": "10 µM unless noted", "values": [
      {"smiles": "O=C1c2cccc3cccc(c23)C(=O)N1N1C(=O)c2cccc3c(N4CCOCC4)ccc(c23)C1=O", "growth": "101%"},
      {"smiles": "CCO/C=N/C1=C(C#N)C(c2ccc(OC)cc2)c2sc3c(F)cccc3c2O1", "note": "(centres undefined)", "growth": "12.7%"},
      {"smiles": "Cc1ccc(CNc2ccc(Cl)cc2NCc2ccc(C)c(O)c2)cc1O", "growth": "2.22% (active)"},
      {"smiles": "O=C(c1ccc(-c2nc(CSc3nc4ccccc4s3)no2)cc1)N1CCSCC1", "growth": "69.6%"},
      {"smiles": "C/C(=C(/c1ccc(Cl)cc1)c1ccc(OCCN2CCCC2)cc1)c1ccc(Cl)cc1", "growth": "70.6%"},
      {"smiles": "CC[C@]12C=CCN3CC[C@@]4(c5cc(NC(=O)CCC(=O)OCc6cn(Cc7ccc(F)cc7)nn6)c(OC)cc5N(C)[C@H]4[C@@](O)(C(=O)OC)[C@@H]1OC(C)=O)[C@@H]32", "growth": "106%"},
      {"smiles": "C=C(C)[C@@H]1CC[C@]2(C(=O)O)CC[C@]3(C)[C@H](CC[C@@H]4[C@@]5(C)C[C@@H](Cc6cn(CCO[C@@H]7O[C@H](COC(C)=O)[C@H](OC(C)=O)[C@H](OC(C)=O)[C@H]7OC(C)=O)nn6)[C@H](O)C(C)(C)[C@@H]5CC[C@]43C)[C@@H]12", "growth": "62%"},
      {"smiles": "C=CCn1c(SCC(=O)Nc2ccc(C(=O)/C=C/c3ccc(Cl)cc3)cc2)nnc1-c1cc(-c2ccc(S(N)(=O)=O)cc2)nc2ccccc12", "growth": "103%"},
      {"smiles": "CCOC(=O)C1=NN(c2ccccc2)C(=O)/C1=C\\N1C(=O)CC(=O)NC1=S", "growth": "106%"},
      {"smiles": "CC12CCC3c4ccccc4CCC3(CO1)C2", "note": "(centres undefined)", "growth": "105%"},
      {"smiles": "O=C1CC(N2C(=O)/C(=C/C(Cl)=C\\c3ccc([N+](=O)[O-])cc3)SC2=S)C(=O)N1c1ccc(Cl)cc1", "note": "(centres undefined)", "growth": "74.5%"},
      {"smiles": "CC1(C)c2[nH]c3ccccc3c2C[C@]2(C)[C@H]3CC=C4[C@@H]5C[C@@](C)(C(N)=O)CC[C@]5(C)CC[C@@]4(C)[C@]3(C)CC[C@@H]12", "growth": "52.6%"},
      {"smiles": "CCCCCOc1ccc(C(=O)/C(Br)=C/C(=O)O)cc1", "growth": "103%"},
      {"smiles": "CC(C)N1CCN(Cc2ccc3c(NNC(=O)c4ccccc4)nc4cc(F)ccc4n23)CC1", "growth": "3.96% (active)"},
      {"smiles": "N#Cc1cccc(NC(=O)c2oc3ccccc3c2-c2cnn(-c3ccccc3)c2)c1", "growth": "84.3% [50 µM]"},
      {"smiles": "Cc1cccc(N2CCN(CC(O)COc3ccc(Cl)cc3)CC2)c1", "note": "(centres undefined)", "growth": "112%"},
      {"smiles": "CCOC(=O)c1c(C)nc2c(c1N)CC(=O)N2Cc1cc(F)cc(Cl)c1", "growth": "98.1%"},
      {"smiles": "C[C@@H]1CCC[C@H]1CC(N)C(=O)O", "note": "(some centres undefined)", "growth": "102%"},
      {"smiles": "O=CC1(C2(C=O)c3ccccc3-c3ccccc32)c2ccccc2-c2ccccc21", "growth": "-46.9% (active)"},
      {"smiles": "O=C1Nc2ccc(I)cc2C1=O", "growth": "107%"},
      {"smiles": "CN1CCN(c2ccc(NC(=O)c3nc4ccc5[nH]ncc5c4c4c3CCCC4)cc2C(F)(F)F)CC1", "growth": "-55.4% (active)"},
      {"smiles": "CN(C)C1CCN(Cc2ccc(NC(=O)c3cncc(C#Cc4cnc(N)c5ncccc45)c3)cc2C(F)(F)F)CC1", "growth": "0.477% (active)"},
      {"smiles": "COc1ccc(C/C(C)=C(/c2ccc(OCCN3CCCCC3)cc2)c2ccc(OC(=O)NCc3ccccc3)cc2)cc1", "growth": "-90% (active)"},
      {"smiles": "COc1ccccc1NC(=O)Cn1cc(CN2CCN(c3ccnc4cc(Cl)ccc34)CC2)nn1", "growth": "96.3%"},
      {"smiles": "N=C(N)c1ccc(-c2ccc(-c3ccc(F)cc3)o2)o1", "growth": "-13.7% (active)"},
      {"smiles": "CN1C(=O)/C(=C/c2ccc(C(=O)Nc3ncc(Cc4ccc(Cl)cc4)s3)cc2)SC1=S", "growth": "21.1%"},
      {"smiles": "CCCCCC(=O)OCC(=O)O[C@@H]1C[C@]2(C(C)C)O[C@@]1(C)[C@@H]1CC[C@@H](C)[C@H]1[C@@H]2OC(=O)/C=C/c1ccccc1", "growth": "93.3%"},
      {"smiles": "CC(=O)N(N=Nc1ccccc1)c1cccc2ccccc12", "growth": "55.7%"},
      {"smiles": "COc1ccc(/C=C2\\C(=O)N=C3N2NC(c2cc(Br)ccc2O)C=C(C)N3c2ccccc2)cc1", "note": "(centres undefined)", "growth": "104%"},
      {"smiles": "CC(C)(C)[Si](C)(C)O[C@H]1C(=O)C=CN2CC=C[C@@H]12", "growth": "103% [100 µM]"},
      {"smiles": "C=C1C(=O)O[C@H]2[C@H]1CC/C(COC(=O)CSCCSCC(=O)OC/C1=C/CC[C@@]3(C)O[C@H]3[C@H]3OC(=O)C(=C)[C@@H]3CC1)=C\\CC[C@@]1(C)O[C@@H]21", "growth": "22.1%"},
      {"smiles": "Brc1ccc2[nH]cc(-c3nonc3-c3c[nH]c4ccccc34)c2c1", "growth": "12.2%"},
      {"smiles": "COc1cccc(NC(=O)Cn2cc(CN3CCN(c4ccnc5cc(Cl)ccc45)CC3)nn2)c1", "growth": "97.5%"},
      {"smiles": "CCOc1ccc(NC(=O)CSc2oc(-c3ccccc3)nc2S(=O)(=O)c2ccc(F)cc2)cc1", "growth": "53.9%"},
      {"smiles": "O=C1Nc2ccc(Br)cc2/C1=N/c1n[nH]c(=S)s1", "growth": "106%"},
      {"smiles": "COc1ccc(C(=O)C2C(c3ccc(OC)cc3)CN(C)C23C(=O)Nc2ccccc23)cc1", "note": "(centres undefined)", "growth": "97.7%"},
      {"smiles": "Cc1noc(C)c1C(=O)OCc1coc2ccccc2c1=O", "growth": "83.8%"},
      {"smiles": "C[C@]12CC[C@@H]3c4ccc(O)c([N+](=O)[O-])c4CC[C@H]3[C@@H]1CCC2=O", "growth": "112%"},
      {"smiles": "COc1cccc([C@H]2c3[nH]c4ccccc4c3C[C@H]3C(=O)N(CCCCCCC(=O)NO)CC(=O)N23)c1", "growth": "72.9%"},
      {"smiles": "CO/N=C(/C)c1ccc(NC(=O)CSc2nnc(-c3ccncc3)n2-c2ccccc2)cc1", "growth": "15.9%"}
    ]}
  ]
}
